This is part of a sample that, as a whole, favours compounds with a hit. Of some 79,000 tested, about 15% had one in any assay. Values without a mark were called inactive. Calls of active or inactive are those of the source. Cut-off read from the data, not from the text of the source: active = growth inhibition above about 70%; inactive = the rest.
What was measured:
[1] = NCI Yeast Anticancer Drug Screen. Data for the rad50 strain (AID 155);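 note: 0% = growth of vehicle-only cultures of the same strain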; conditions: S. cerevisiae rad50 strain growth inhibition; at 50.0 µM; stronger effect = higher value
How it was run: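 Vehicle-treated cultures provide the reference for the growth inhibition reported for compound-exposed, repair-deficient yeast.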

[2] = NCI Yeast Anticancer Drug Screen. Data for the mec2-1 strain (AID 157); conditions: S. cerevisiae mec2-1 strain, at 50.0 µM, stronger effect = higher value
How it was run: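 Vehicle-treated cultures served as reference for growth inhibition of compound-exposed mec2-1 yeast.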

[3] = NCI Yeast Anticancer Drug Screen. Data for the sgs1 mgt1 strain (AID 161);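 note: 0% = growth of cultures given vehicle only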; conditions: S. cerevisiae sgs1 mgt1 strain, at 50.0 µM, stronger effect = higher value
How it was run: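 Inhibition of yeast growth, normalised to vehicle-treated controls, is reported for a strain bearing genetic alterations in DNA damage repair.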

[4] = NCI Yeast Anticancer Drug Screen. Data for the cln2 rad14 strain (AID 165);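 note: 0% = growth equal to vehicle treated cultures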; conditions: S. cerevisiae cln2 rad14 strain, at 50.0 µM, stronger effect = higher value
How it was run: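 Each compound was tested on cln2 rad14 yeast. Inhibition of growth was calculated against vehicle-exposed controls.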

[5] = NCI Yeast Anticancer Drug Screen. Data for the bub3 strain (AID 167); conditions: S. cerevisiae bub3 mutant strain, at 50.0 µM, stronger effect = higher value
How it was run: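 Mutant yeast screening strain plus compound; vehicle-treated cultures serve as the 0% inhibition reference.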

[6] = NCI Yeast Anticancer Drug Screen. Data for the mlh1 rad18 strain (AID 175); conditions: S. cerevisiae mlh1 rad18 strain growth inhibition; at 50.0 µM; stronger effect = higher value
How it was run: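 Vehicle-treated cultures served as the reference for growth inhibition in a yeast strain carrying DNA damage repair alterations exposed to each compound.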

| Compound | growth inhibition [1] | growth inhibition [2] | growth inhibition [3] | growth inhibition [4] | growth inhibition [5] | growth inhibition [6] |
| --- | --- | --- | --- | --- | --- | --- |
| O=[N+]([O-])c1ccc(NC2CCCCC2)nc1 | 14% | -9.85% | 13.9% | 7.65% | 42.6% | -1.55% |
| CCOC(=O)CCC(NC(=O)c1ccc(Nc2nc3ccccc3nc2-c2cccs2)cc1)C(=O)OCC (stereo unspecified) | 7.1% | 4.3% | 20.1% | 14.8% | 9.2% | -34.7% |
| COC(=O)c1nc(=S)[nH]c(C(=O)OC)c1C(=O)c1ccccc1 | -25.9% | -12.9% | -27.4% | 36% | -25.4% | -16.4% |
| O=C(OCCOCBr)c1ccccc1 | -9.75% | -32.5% | 19.9% | 18% | 31.1% | -14.3% |
| ClC1CC2CCC1C2 (stereo unspecified) | 26.9% | -20.8% | 8.45% | 7.75% | -8.3% | 9.1% |
| Brc1ccccc1-c1nc2ccccc2[nH]1 | 4.1% | -4.4% | 4% | -63% | -6.1% | -2.55% |
| CCCCCCCCCCCCCCCCS(=O)(=O)N/N=C/c1ccc2c(c1)OCO2 | 13.9% | 3% | 3.5% | 4.05% | -0.55% | -3.25% |
| CC(C)(C)C1CCC(=NO)CC1 (stereo unspecified) | 23.1% | 16.1% | 16.5% | 18.3% | 14.3% | 23.8% |
| O=[N+]([O-])c1cccc(N=Cc2ccccc2)c1 | 7.25% | 12.9% | -7.4% | 8.15% | 13.8% | 6.05% |
| C=CS(=O)(=O)CCOc1ccc(Cl)cc1Cl | 98.8% (active) | 99.2% (active) | 99.7% (active) | 97.8% (active) | 98.4% (active) | 98.9% (active) |
| Cc1ccccc1NC(=O)/C(C#N)=N\Nc1nc[nH]c1C(N)=O | -33.7% | -22.6% | -11.8% | 6.2% | -45.9% | 13.1% |
| CC(C)C(O)(c1ccccc1)C(O)(c1ccccc1)C(C)C (stereo unspecified) | 99.5% (active) | 99.6% (active) | 99.5% (active) | 99% (active) | 99.5% (active) | 99.5% (active) |
| CC1=CC(=O)c2cccc(NC3=NCCO3)c21 | -31.3% | -20.8% | -2.95% | -28.9% | -2% | -29.2% |
| Nc1nc(N)nc(-c2cc(Br)ccc2N)n1 | 51.6% | -0.3% | 12.4% | 19.1% | 30.4% | 7.5% |
| COc1ccc(/C=C2\N=C(c3ccc([N+](=O)[O-])cc3)OC2=O)cc1 | -2.7% | -6% | -8.35% | -9.5% | 0.55% | 18.4% |
| Cc1ncc(Cl)c2cc3ccccc3cc12 | -2.4% | 2.1% | -0.7% | -24.6% | -3.25% | -7.55% |
| O=C(O)/C=C/c1ccc(O)c(O)c1 | 18.3% | -7.15% | 0.5% | 9.9% | 7.25% | 7.65% |
| CC(C)N1COC(c2ccccc2)C1 (stereo unspecified) | 6.05% | 0.35% | -19.1% | -17.9% | -24.9% | -26.1% |
| C/C(=N\O)c1cccs1 | 3.8% | -4.05% | -6% | -8.9% | -0.25% | -1.4% |
| COc1ccc(C(C)=C2C=C(C(C)(C)C)C(=O)C(C(C)(C)C)=C2)cc1 | -26.6% | -16.2% | -17.4% | 34.2% | 1.35% | -17.4% |
| Cc1cccc(C(C)(O)c2cnc(C)n2Cc2ccccc2)c1 (stereo unspecified) | 5.1% | 14.2% | 10.8% | 18.8% | 9.35% | 15.2% |

| Compound | growth inhibition [1] | growth inhibition [2] | growth inhibition [3] | growth inhibition [4] | growth inhibition [5] | growth inhibition [6] |
| --- | --- | --- | --- | --- | --- | --- |
| COC(=O)C(=O)C(/C=N/C(=S)Nc1ccc(S(=O)(=O)Nc2nccs2)cc1)=C(\O)c1c(C)[nH]c2ccccc12 | 39.1% | 23.8% | 35% | 5.2% | 35.9% | 29.8% |
| CC(=O)CC(=O)Nc1ccccc1[N+](=O)[O-] | -7.05% | -24.4% | -0.65% | 15.9% | 7.05% | -9.65% |
| O=c1cc(-c2ccccc2)c2cc3c(=O)ccoc3cc2o1 | 12.8% | 27.1% | 12% | 14.9% | -1.55% | 0.95% |
| N=c1c2c(ncn1N)CCN(Cc1ccccc1)C2 | -8.55% | 7.35% | -11.4% | -71.8% | -6% | -32.8% |
| O=C(c1ccccc1)C(c1ccccc1)(c1ccccc1)c1ccccc1 | -4.1% | 6.2% | -17.3% | -30% | -10.2% | 24.1% |
| CCOC(=O)C1(C(=O)OCC)CCC(C(OC)OC)C(CC(=O)OC)C1 (stereo unspecified) | -2.45% | -15.7% | -5.2% | -6.5% | 26.4% | 16.4% |
| CC12CCCC(C(=O)O)(C1)[C@H](C(C)(C)C(=O)O)CC2 (stereo partly specified) | -29.5% | -40.9% | -15.7% | 8.75% | -4.2% | -10.8% |
| CN1C(=O)/C(=C2\SC(=O)N(CN3CCCCC3)C2=O)c2cc(Br)ccc21 | -10.6% | -1.2% | -11.2% | 10.2% | -2.45% | 18.1% |
| CC(C)(C)C1=CC(=O)C(C(C)(C)C)=CC1=O | -2.35% | 3.2% | -17.2% | -55% | -7% | 17.7% |
| COC(=O)c1oc([N+](=O)[O-])c(-c2ccccc2)c1-c1ccccc1 | 6.95% | 12.5% | 29.3% | -11.5% | 6.85% | 24.1% |
| CNN=C(C)C | -2.15% | 3.8% | -3.4% | -4.8% | 2.5% | -19.3% |
| N#CC(c1cccs1)C1CCCCC1 (stereo unspecified) | 9.4% | -0.5% | 2.05% | -11.8% | 2.65% | -1.3% |
| COc1ccc(OC)c2c(C(C)=O)cccc12 | -35% | -42.1% | -4.2% | -12.8% | -17.2% | -21.7% |
| COc1cc(N=C(N)N=C(N)N)c2ncccc2c1 | -3.1% | -18.1% | -11.9% | -41% | -3.75% | -13.2% |
| CC(C)CCOC(=O)c1ccc(C(C)C)cc1 | 7.65% | 9.85% | -0.35% | -17.7% | 46.6% | 5.3% |
| CN(C)c1ccc(C(=N)c2ccc(N(C)C)cc2)cc1 | -3.85% | 4.9% | -6% | -35.5% | 5.45% | -0.15% |
| CC(Cl)C(=O)N(C)c1ccccc1 (stereo unspecified) | 3.6% | -14.8% | -2.9% | -16% | -14.8% | -14.1% |
| CCOc1ccccc1NC(=S)NC1CCCCC1 | -8.65% | -9.3% | 3.7% | -17.2% | 25.1% | -6.3% |
| Nc1ccc(F)c([N+](=O)[O-])c1 | -6.05% | 0.65% | -1.6% | -23.6% | -1.55% | -1.2% |
| CC1=CC(NCCC(=O)O)NC(=O)N1 (stereo unspecified) | 4.25% | -6.2% | -18.1% | -62.6% | -1.75% | -1.85% |

— PubChem BioAssay (NCI)
